Data on 21 compounds can be found in PubChem BioAssay (NCI).

A short description of assay [1]: NCI Yeast Anticancer Drug Screen. Data for the rad50 strain (AID 155).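 Note: 0% = growth of vehicle-only cultures of the same strain.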 Conditions: S. cerevisiae rad50 strain growth inhibition, hits give high values; at 50.0 µM unless noted. In short, it runs like this:
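Yeast carrying a defined DNA repair defect were exposed to test compounds, and growth was compared with vehicle-treated controls to give percent inhibition.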

The nature of assay [2]: NCI Yeast Anticancer Drug Screen. Data for the mec2-1 strain (AID 157). To be noted: S. cerevisiae mec2-1 strain, hits give high values; at 50.0 µM unless noted. In short, it runs like this:
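Readout is yeast growth inhibition, normalised to vehicle-treated controls, in the mec2-1 strain exposed to compound.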

Assay [3] is described as follows: NCI Yeast Anticancer Drug Screen. Data for the sgs1 mgt1 strain (AID 161).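 Note: 0% = growth of cultures given vehicle only.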 Conditions: S. cerevisiae sgs1 mgt1 strain, hits give high values; at 50.0 µM unless noted. The procedure, abridged:
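Yeast cells carrying a defined DNA-repair defect were exposed to test compounds. Growth inhibition was measured relative to vehicle-treated controls.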

Assay [4] can be described thus: NCI Yeast Anticancer Drug Screen. Data for the cln2 rad14 strain (AID 165).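 Note: 0% = growth equal to vehicle treated cultures.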 Conditions: S. cerevisiae cln2 rad14 strain, hits give high values; at 50.0 µM unless noted. In short, it runs like this: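 Relative to vehicle controls, growth inhibition of compound-treated cln2 rad14 yeast was recorded.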
Assay [5] is described as follows: NCI Yeast Anticancer Drug Screen. Data for the bub3 strain (AID 167). Conditions: S. cerevisiae bub3 mutant strain, hits give high values; at 50.0 µM unless noted. In short, it runs like this:
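Compounds were applied to a genetically altered yeast strain carrying a cell-cycle control defect. Growth inhibition was scored against vehicle-treated controls.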

Assay [6] is described as follows: NCI Yeast Anticancer Drug Screen. Data for the mlh1 rad18 strain (AID 175). Conditions: S. cerevisiae mlh1 rad18 strain growth inhibition, hits give high values; at 50.0 µM unless noted. In short, it runs like this: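 Test agents were incubated with a yeast strain of defined genotype (DNA damage repair defect). Inhibition of growth was derived by comparison with vehicle-exposed cultures.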

Several values for one entry are separate records, joined by “and”; a condition that tells them apart may be missing. Equal values may be shown once. About 79,000 compounds went through this panel and 15% of them were active in at least one assay; those are over-represented in the sample as a whole. A number with no mark means an inactive call. Activity calls are given as the source filed them. Cut-off read from the data, not from the text of the source: active = growth inhibition above about 70%; inactive = the rest.

For `Cc1ccc(Nc2ccc(C)cc2[N+](=O)[O-])cc1`, the growth inhibition in assay [1] was 18.3%; in assay [2] it was -2.25%; in assay [3], 32.9%; in assay [4] it was 15.1%; in assay [5] it was 31.6%; in assay [6], 17.6%.

In the case of `COc1c2c(c(OC)c3ccccc13)C(=O)C1=C(CC=CC1)C2=O`, the growth inhibition in assay [1] is 4%; in assay [2], 18.4%; in assay [3], -8.6%; in assay [4], -10.1%; in assay [5] it was 14.6%; in assay [6], 40.1%.

On to `CCOC(=O)C(Cc1c[nH]c2c(N(CCO)CCO)cccc12)(NC(C)=O)C(=O)OCC`, for which the growth inhibition in assay [1] was -0.45%; in assay [2], -17.2%; in assay [3] it was 16%; in assay [4] it was 21.7%; in assay [5] it was -5.55%; in assay [6], 9.95%.

For `C(/C=N/Nc1ccccc1)=N\Nc1ccccc1`, the growth inhibition was 24.1% in assay [1]; -8.15% in assay [2]; -0.65% in assay [3]; -3% in assay [4]; -9.85% in assay [5]; 8.8% in assay [6].

With `OCCNc1ncnc2c1ncn2C1OC(CO)C(O)C1O` (stereo unspecified), the growth inhibition in assay [1] is 6.3%; in assay [2], 5.25%; in assay [3] it was -12.3%; in assay [4] it was -23.9%; in assay [5], -20%; in assay [6], 22%.

As to `CCOC(=O)C(Cc1cc(N)c(Oc2ccc(OC)cc2)c(N)c1)NC(C)=O` (stereo unspecified), the growth inhibition in assay [1] was -16.1%; in assay [2], -36.9%; in assay [3], -4.65%; in assay [4] it was 14.9%; in assay [5] it was -9.1%; in assay [6], 5.25%.

`CC(C)CCCC(C)C1CCC2C3CC4OC45CC(O)CCC5(C)C3CCC12C` (stereo unspecified): the growth inhibition in assay [1] was 42.4%; in assay [2], 18.1%; in assay [3], 47.7%; in assay [4] it was 7.3%; in assay [5] it was -1.1%; in assay [6], 29.4%.

As to `CCC1=CCN(c2ccccn2)OC1c1ccc(OC)cc1` (stereo unspecified), the growth inhibition in assay [1] is 32.6%; in assay [2], 13.7%; in assay [3], 49.2%; in assay [4], 22.3%; in assay [5], 40.2%; in assay [6], 24.1%.

With `CCCCCCCCCC(=O)N1CCCC(C)C1` (stereo unspecified), the growth inhibition is 99.5% (active) in assay [1]; 99.7% (active) in assay [2]; 99.6% (active) in assay [3]; 98.7% (active) in assay [4]; 99.2% (active) in assay [5]; 99.5% (active) in assay [6].

In the case of `CN(C)C[C@@H]1C2C=CC(C2)[C@@H]1CO` (stereo partly specified), the growth inhibition in assay [1] was -6.5%; in assay [2], 4.55%; in assay [3], -0.9%; in assay [4], 4.95%; in assay [5] it was 2.25%; in assay [6], -10.6%.

With `CCOC(=O)C1CC2OC2CC1C(=O)OCC` (stereo unspecified), the growth inhibition was 0.55% in assay [1]; -36.9% in assay [2]; -15.2% in assay [3]; 12.4% in assay [4]; -1.9% in assay [5]; -33.2% in assay [6].

Consider `O=C1C(=O)c2ccccc2C(O)=C1C1CCCCC1`, for which the growth inhibition in assay [1] is 44.4%; in assay [2], 2.15%; in assay [3], 24.3%; in assay [4], 5.55%; in assay [5], 18.1%; in assay [6], 26.9%.

For `Cc1cc(C)nc(NS(=O)(=O)c2ccc(NC(=O)c3ccc(Cl)c4c(Nc5ccc(S(=O)(=O)N=C(N)N)cc5)c5ccccc5nc34)cc2)n1`, the growth inhibition in assay [1] is 28%; in assay [2], 27%; in assay [3], 20.1%; in assay [4] it was 29.7%; in assay [5], 23.2%; in assay [6] it was 31.4%.

Turning to `C=CCS(=O)(=O)CC=C`, the growth inhibition in assay [1] was 23.9%; in assay [2], -12.5%; in assay [3] it was -7.3%; in assay [4], 3%; in assay [5] it was -15.6%; in assay [6], 17.9%.

`CCCCN=C(N)C(N)=NCCCC`: the growth inhibition in assay [1] was -13.8%; in assay [2], -4.65%; in assay [3], -5.7%; in assay [4], -28.3%; in assay [5], 0.5%; in assay [6] it was -18.7%.

Consider `S=c1nc2ccccn2c(=S)n1-c1ccccn1`, for which the growth inhibition in assay [1] is 33.6%; in assay [2] it was 23.9%; in assay [3], 27.4%; in assay [4] it was 0.5%; in assay [5], 24.5%; in assay [6], 57.9%.

Turning to `COc1ccc(C(CC(=O)C(C)(C)CN2CCCCC2)SCCS(=O)(=O)O)cc1` (stereo unspecified), the growth inhibition is -2.75% in assay [1]; -4.9% in assay [2]; -3.15% in assay [3]; 2.85% in assay [4]; -1.6% in assay [5]; 4.15% in assay [6].

For the compound `CC(C)OC(=O)Nc1cccc(Cl)c1F`, the growth inhibition in assay [1] is 15.9%; in assay [2], -10.8%; in assay [3] it was -6.2%; in assay [4], -0.75%; in assay [5], 8.2%; in assay [6], 8.65%.

With `CCOC(=O)c1[nH]c(C)c(C#N)c1C`, the growth inhibition in assay [1] was -34.4%; in assay [2], -26.6%; in assay [3], -12.7%; in assay [4], -34.6%; in assay [5], -20.8%; in assay [6] it was -19.1%.

Turning to `c1ccc(CNCCNCc2ccccc2)cc1`, the growth inhibition in assay [1] is 0.3% and 58.3%; in assay [2], 4.75% and -16.4%; in assay [3] it was 14.4% and 50.9%; in assay [4], -56.7% and -11.3%; in assay [5] it was -11.7% and 0.05%; in assay [6], -5.35% and 46%.

With `O=C1COC(=O)CO1`, the growth inhibition in assay [1] is -15.6%; in assay [2] it was -18.9%; in assay [3], -5.7%; in assay [4], 34.2%; in assay [5] it was 8.55%; in assay [6] it was -10.7%.
